According to the supplement of paper PMC13380429:
Values without a mark were called inactive.

Test system: Vero E6 infected with SARS-CoV-2
Experiment: inhibition of SARS-CoV-2 cytopathic effect; higher = more antiviral protection, active = above 15
Settings: 48 h

Compound: CN(C)c1ccccc1CN1CCCN(Cc2ccccc2N(C)C)C1c1ccncc1
- inhibition of SARS-CoV-2 cytopathic effect (1 nM): 0.09%
- inhibition of SARS-CoV-2 cytopathic effect (8.33 nM): 1.84%
- inhibition of SARS-CoV-2 cytopathic effect (100 nM): 0.14%
- inhibition of SARS-CoV-2 cytopathic effect (833.33 nM): 0.48%
- inhibition of SARS-CoV-2 cytopathic effect (10000 nM): 21% (active)

Compound: CN(C)CCCO[C@@H]1[C@H]2OC(C)(C)O[C@H]2O[C@@H]1[C@H](O)CO [amiprilose]
- inhibition of SARS-CoV-2 cytopathic effect (1 nM): -4.79%
- inhibition of SARS-CoV-2 cytopathic effect (8.33 nM): -3.54%
- inhibition of SARS-CoV-2 cytopathic effect (100 nM): -5.54%
- inhibition of SARS-CoV-2 cytopathic effect (833.33 nM): -4.16%
- inhibition of SARS-CoV-2 cytopathic effect (10000 nM): -1.28%

Compound: OC(CCCN1CCN(c2ncc(F)cn2)CC1)c1ccc(F)cc1 (stereo not given)
- inhibition of SARS-CoV-2 cytopathic effect (1 nM): -3.3%
- inhibition of SARS-CoV-2 cytopathic effect (8.33 nM): -0.94%
- inhibition of SARS-CoV-2 cytopathic effect (100 nM): 3.34%
- inhibition of SARS-CoV-2 cytopathic effect (833.33 nM): 4.34%
- inhibition of SARS-CoV-2 cytopathic effect (10000 nM): 0.33%

Compound: CC[C@H](NC(=O)c1c(O)c(-c2ccccc2)nc2ccccc12)c1ccccc1 [talnetant]
- inhibition of SARS-CoV-2 cytopathic effect (1 nM): -0.24%
- inhibition of SARS-CoV-2 cytopathic effect (8.33 nM): 0.6%
- inhibition of SARS-CoV-2 cytopathic effect (100 nM): -1.02%
- inhibition of SARS-CoV-2 cytopathic effect (833.33 nM): -1.22%
- inhibition of SARS-CoV-2 cytopathic effect (10000 nM): 2.11%

Compound: CCCCC(F)(F)[C@@]1(O)CC[C@H]2[C@@H](CC(=O)[C@@H]2CCCCCCC(=O)O)O1 [lubiprostone]
- inhibition of SARS-CoV-2 cytopathic effect (1 nM): -0.41%
- inhibition of SARS-CoV-2 cytopathic effect (8.33 nM): -0.13%
- inhibition of SARS-CoV-2 cytopathic effect (100 nM): -0.73%
- inhibition of SARS-CoV-2 cytopathic effect (833.33 nM): -1.89%
- inhibition of SARS-CoV-2 cytopathic effect (10000 nM): -0.01%

Compound: C=C1/C(=C\C=C2/CCC[C@]3(C)[C@@H]([C@H](C)OCCC(C)(C)O)CC[C@@H]23)C[C@@H](O)C[C@@H]1O [maxacalcitol]
- inhibition of SARS-CoV-2 cytopathic effect (1 nM): 1.71%
- inhibition of SARS-CoV-2 cytopathic effect (8.33 nM): 0.65%
- inhibition of SARS-CoV-2 cytopathic effect (100 nM): -1.77%
- inhibition of SARS-CoV-2 cytopathic effect (833.33 nM): 0.61%
- inhibition of SARS-CoV-2 cytopathic effect (10000 nM): -0.56%

Compound: O=C(Cn1ccnc1[N+](=O)[O-])NCCO [etanidazole]
- inhibition of SARS-CoV-2 cytopathic effect (1 nM): 0.32%
- inhibition of SARS-CoV-2 cytopathic effect (8.33 nM): 0.33%
- inhibition of SARS-CoV-2 cytopathic effect (100 nM): 4.88%
- inhibition of SARS-CoV-2 cytopathic effect (833.33 nM): -1.27%
- inhibition of SARS-CoV-2 cytopathic effect (10000 nM): -0.88%

Compound: CCCn1c(=O)c(C)cn2nc(N)nc12
- inhibition of SARS-CoV-2 cytopathic effect (1 nM): 3.43%
- inhibition of SARS-CoV-2 cytopathic effect (8.33 nM): 2.31%
- inhibition of SARS-CoV-2 cytopathic effect (100 nM): -0.1%
- inhibition of SARS-CoV-2 cytopathic effect (833.33 nM): 2.28%
- inhibition of SARS-CoV-2 cytopathic effect (10000 nM): -2.15%

Compound: CCOC(=O)COc1ccc2c(=O)cc(-c3ccccc3)oc2c1 [efloxate]
- inhibition of SARS-CoV-2 cytopathic effect (1 nM): -1.98%
- inhibition of SARS-CoV-2 cytopathic effect (8.33 nM): 0.67%
- inhibition of SARS-CoV-2 cytopathic effect (100 nM): 0.32%
- inhibition of SARS-CoV-2 cytopathic effect (833.33 nM): -1.24%
- inhibition of SARS-CoV-2 cytopathic effect (10000 nM): -0.78%

Compound: Cc1cccc(NC(=O)CN2CCC(c3ccccn3)CC2)c1
- inhibition of SARS-CoV-2 cytopathic effect (1 nM): 1.23%
- inhibition of SARS-CoV-2 cytopathic effect (8.33 nM): 1.06%
- inhibition of SARS-CoV-2 cytopathic effect (100 nM): -0.12%
- inhibition of SARS-CoV-2 cytopathic effect (833.33 nM): 0%
- inhibition of SARS-CoV-2 cytopathic effect (10000 nM): 3.09%

Compound: O=c1nc2ccccc2c2n1CC(CN1CCN(c3ccccc3)CC1)N2 (stereo not given)
- inhibition of SARS-CoV-2 cytopathic effect (1 nM): 3.05%
- inhibition of SARS-CoV-2 cytopathic effect (8.33 nM): 5.11%
- inhibition of SARS-CoV-2 cytopathic effect (100 nM): 2.83%
- inhibition of SARS-CoV-2 cytopathic effect (833.33 nM): 4.08%
- inhibition of SARS-CoV-2 cytopathic effect (10000 nM): 5.46%

Compound: CCCCC(=O)N(Cc1ccc(-c2ccccc2-c2nnn[nH]2)cc1)[C@H](C(=O)O)C(C)C [valsartan]
- inhibition of SARS-CoV-2 cytopathic effect (1 nM): 0.84%
- inhibition of SARS-CoV-2 cytopathic effect (8.33 nM): -1.89%
- inhibition of SARS-CoV-2 cytopathic effect (100 nM): 0.86%
- inhibition of SARS-CoV-2 cytopathic effect (833.33 nM): 0.99%
- inhibition of SARS-CoV-2 cytopathic effect (10000 nM): 0.91%

Compound: Nc1ccc(-c2nc3ccc(-c4nc5ccc(N)cc5[nH]4)cc3[nH]2)cc1
- inhibition of SARS-CoV-2 cytopathic effect (1 nM): -0.32%
- inhibition of SARS-CoV-2 cytopathic effect (8.33 nM): 0.21%
- inhibition of SARS-CoV-2 cytopathic effect (100 nM): -0.94%
- inhibition of SARS-CoV-2 cytopathic effect (833.33 nM): 2.79%
- inhibition of SARS-CoV-2 cytopathic effect (10000 nM): 6.35%

Compound: CC(C)C[C@@H](NC(=O)[C@H](C)NC(=O)CNC(=O)[C@@H](NC=O)C(C)C)C(=O)N[C@@H](C)C(=O)N[C@@H](C(=O)N[C@H](C(=O)N[C@@H](C(=O)N[C@@H](Cc1c[nH]c2ccccc12)C(=O)N[C@H](CC(C)C)C(=O)N[C@@H](Cc1c[nH]c2ccccc12)C(=O)N[C@H](CC(C)C)C(=O)N[C@@H](Cc1c[nH]c2ccccc12)C(=O)N[C@H](CC(C)C)C(=O)N[C@@H](Cc1c[nH]c2ccccc12)C(=O)NCCO)C(C)C)C(C)C)C(C)C [gramicidin]
- inhibition of SARS-CoV-2 cytopathic effect (1 nM): 0.05%
- inhibition of SARS-CoV-2 cytopathic effect (8.33 nM): 0.15%
- inhibition of SARS-CoV-2 cytopathic effect (100 nM): 0.36%
- inhibition of SARS-CoV-2 cytopathic effect (833.33 nM): -1.18%
- inhibition of SARS-CoV-2 cytopathic effect (10000 nM): 2.22%

Compound: CCC(=O)O[C@]1(C(=O)COC(C)=O)CC[C@H]2[C@@H]3C[C@H](C)C4=CC(=O)C=C[C@]4(C)[C@H]3[C@@H](O)C[C@@]21C [methylprednisolone-aceponate]
- inhibition of SARS-CoV-2 cytopathic effect (1 nM): 1.61%
- inhibition of SARS-CoV-2 cytopathic effect (8.33 nM): 1%
- inhibition of SARS-CoV-2 cytopathic effect (100 nM): 0.19%
- inhibition of SARS-CoV-2 cytopathic effect (833.33 nM): 3.54%
- inhibition of SARS-CoV-2 cytopathic effect (10000 nM): 2.69%

Compound: CNCC(O)c1ccc(O)c(O)c1 (racemic) [DL-Adrenaline]
- inhibition of SARS-CoV-2 cytopathic effect (1 nM): 1.39%
- inhibition of SARS-CoV-2 cytopathic effect (8.33 nM): -1.53%
- inhibition of SARS-CoV-2 cytopathic effect (100 nM): 1.56%
- inhibition of SARS-CoV-2 cytopathic effect (833.33 nM): -2.05%
- inhibition of SARS-CoV-2 cytopathic effect (10000 nM): -1.47%

Compound: COCCCN1CCC(NC(=O)c2cc(Cl)c(N)c3c2OCC3)CC1 [prucalopride]
- inhibition of SARS-CoV-2 cytopathic effect (1 nM): 0.43%
- inhibition of SARS-CoV-2 cytopathic effect (8.33 nM): 1.93%
- inhibition of SARS-CoV-2 cytopathic effect (100 nM): -0.24%
- inhibition of SARS-CoV-2 cytopathic effect (833.33 nM): 3.32%
- inhibition of SARS-CoV-2 cytopathic effect (10000 nM): 1.47%

Compound: O=C(Nc1ccccc1)Nc1ccc(-c2ccc(C(=O)[C@@H]3CCC[C@@H]3C(=O)O)cc2)cc1
- inhibition of SARS-CoV-2 cytopathic effect (1 nM): -1.33%
- inhibition of SARS-CoV-2 cytopathic effect (8.33 nM): 1.31%
- inhibition of SARS-CoV-2 cytopathic effect (100 nM): 3.77%
- inhibition of SARS-CoV-2 cytopathic effect (833.33 nM): 1.06%
- inhibition of SARS-CoV-2 cytopathic effect (10000 nM): -1.53%

Compound: COc1cccc(-c2cc(NCc3ccc4c(c3)OCO4)nc(N)n2)c1
- inhibition of SARS-CoV-2 cytopathic effect (1 nM): 0.39%
- inhibition of SARS-CoV-2 cytopathic effect (8.33 nM): -1.05%
- inhibition of SARS-CoV-2 cytopathic effect (100 nM): 0.16%
- inhibition of SARS-CoV-2 cytopathic effect (833.33 nM): -2.75%
- inhibition of SARS-CoV-2 cytopathic effect (10000 nM): -1.99%

Compound: O=C(/C=C/c1cccc(S(=O)(=O)Nc2ccccc2)c1)NO [belinostat]
- inhibition of SARS-CoV-2 cytopathic effect (1 nM): -1.11%
- inhibition of SARS-CoV-2 cytopathic effect (8.33 nM): 0.41%
- inhibition of SARS-CoV-2 cytopathic effect (100 nM): -1.26%
- inhibition of SARS-CoV-2 cytopathic effect (833.33 nM): -13.7%
- inhibition of SARS-CoV-2 cytopathic effect (10000 nM): -27.1%

Compound: COc1ccc(CNC(=O)c2sc3nc(C)cc(C)c3c2N)cc1
- inhibition of SARS-CoV-2 cytopathic effect (1 nM): 1.68%
- inhibition of SARS-CoV-2 cytopathic effect (8.33 nM): 2.93%
- inhibition of SARS-CoV-2 cytopathic effect (100 nM): 2.17%
- inhibition of SARS-CoV-2 cytopathic effect (833.33 nM): 2.96%
- inhibition of SARS-CoV-2 cytopathic effect (10000 nM): 2.28%

Compound: O=C(O)C1=CCCN(CCON=C(c2ccccc2)c2ccccc2)C1
- inhibition of SARS-CoV-2 cytopathic effect (1 nM): -1.65%
- inhibition of SARS-CoV-2 cytopathic effect (8.33 nM): 0.36%
- inhibition of SARS-CoV-2 cytopathic effect (100 nM): 0.96%
- inhibition of SARS-CoV-2 cytopathic effect (833.33 nM): 0.86%
- inhibition of SARS-CoV-2 cytopathic effect (10000 nM): 2.06%

Compound: CC1CCc2c(N3CCC(O)CC3)c(F)cc3c(=O)c(C(=O)O)cn1c23 (stereo not given) [nadifloxacin]
- inhibition of SARS-CoV-2 cytopathic effect (1 nM): 3.29%
- inhibition of SARS-CoV-2 cytopathic effect (8.33 nM): 1.42%
- inhibition of SARS-CoV-2 cytopathic effect (100 nM): 0.26%
- inhibition of SARS-CoV-2 cytopathic effect (833.33 nM): 3.52%
- inhibition of SARS-CoV-2 cytopathic effect (10000 nM): 2.69%

Compound: COc1ccc(/C=C/C(=O)O)cc1 [trans-4-methoxycinnamic-acid]
- inhibition of SARS-CoV-2 cytopathic effect (1 nM): 1.02%
- inhibition of SARS-CoV-2 cytopathic effect (8.33 nM): -0.31%
- inhibition of SARS-CoV-2 cytopathic effect (100 nM): -1.64%
- inhibition of SARS-CoV-2 cytopathic effect (833.33 nM): -0.87%
- inhibition of SARS-CoV-2 cytopathic effect (10000 nM): -1.56%

Compound: Cc1c(C(=O)NN2CCCCC2)nn(-c2ccc(Cl)cc2Cl)c1-c1ccc(Cl)cc1 [rimonabant]
- inhibition of SARS-CoV-2 cytopathic effect (1 nM): -1.86%
- inhibition of SARS-CoV-2 cytopathic effect (8.33 nM): 1.55%
- inhibition of SARS-CoV-2 cytopathic effect (100 nM): -0.12%
- inhibition of SARS-CoV-2 cytopathic effect (833.33 nM): 0.01%
- inhibition of SARS-CoV-2 cytopathic effect (10000 nM): -3.44%
